Among all 52,000 compounds or so, fewer than 10 were called active.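 How the source made its calls: active means IC50 under 40 µM in the dose-response test; inactive means IC50 of 40 µM or more, or never dose-tested.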 These entries were drawn from the full list.
Each molecule was assayed against Tyrosine-protein phosphatase non-receptor type 22 (Homo sapiens) (UniProt Q9Y2R2) (assay: inhibition of human PTPN22 tyrosine phosphatase – biochemical, DiFMUP fluorescence, recombinant catalytic domain, 10 µM, primary screen (AID 606)). Details: recombinant LYP catalytic domain, at 10 µM, stronger effect = higher value.
Chain of Tyrosine-protein phosphatase non-receptor type 22 (Homo sapiens) (Q9Y2R2 whole entry, looked up, the tested form may be a part): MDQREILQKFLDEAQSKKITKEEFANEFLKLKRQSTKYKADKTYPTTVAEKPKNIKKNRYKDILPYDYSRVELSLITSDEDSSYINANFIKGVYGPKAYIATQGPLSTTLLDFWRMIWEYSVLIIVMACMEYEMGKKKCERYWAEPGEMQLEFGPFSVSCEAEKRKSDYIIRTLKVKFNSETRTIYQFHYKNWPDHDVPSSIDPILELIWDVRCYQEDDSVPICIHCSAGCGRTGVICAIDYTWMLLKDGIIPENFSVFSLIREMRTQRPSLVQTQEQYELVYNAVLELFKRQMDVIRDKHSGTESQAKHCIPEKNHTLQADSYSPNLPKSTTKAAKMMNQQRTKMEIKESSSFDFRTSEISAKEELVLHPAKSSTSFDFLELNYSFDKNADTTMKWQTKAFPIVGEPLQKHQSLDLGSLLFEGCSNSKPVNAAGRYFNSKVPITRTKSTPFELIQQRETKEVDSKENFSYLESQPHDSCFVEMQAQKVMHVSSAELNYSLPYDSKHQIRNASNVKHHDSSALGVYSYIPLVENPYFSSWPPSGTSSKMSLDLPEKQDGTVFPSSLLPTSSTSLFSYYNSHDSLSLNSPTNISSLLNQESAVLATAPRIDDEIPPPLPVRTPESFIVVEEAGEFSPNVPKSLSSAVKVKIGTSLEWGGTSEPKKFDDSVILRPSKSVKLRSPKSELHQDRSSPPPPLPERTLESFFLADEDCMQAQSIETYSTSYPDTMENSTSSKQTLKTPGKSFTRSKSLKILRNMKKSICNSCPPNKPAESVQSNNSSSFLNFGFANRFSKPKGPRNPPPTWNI

inhibition, inactive:
COc1ccccc1-n1c(CNc2c(C)cccc2C)nnc1SCC(=O)N1CCOCC1 19.1%
Cc1ccc(-n2c(N)c(C(=O)N3CCOCC3)sc2=S)cc1 15.3%
O=C1CC(c2ccc3c(c2)OCO3)Sc2nc3ccccc3n21 (stereo unspecified) 11.4%
CCCCN(CCCC)Cc1ccc(N)cc1 3.2%
COc1ccccc1OCc1nc(C#N)c(N2CCC(C(N)=O)CC2)o1 6.04%
COc1nc(Nc2ccc(-c3nc4ccccc4o3)cc2)nc(N2CCOCC2)n1 9.06%
O=C(C1CCN(S(=O)(=O)c2cccc3cccnc23)CC1)N1CCc2ccccc21 2.25%
CCCCn1c(SCC(=O)N2CCCCC2)nc2cc(S(N)(=O)=O)ccc21 17.2%
C=CCNc1nc(NCCN2CCOCC2)nc(OC)n1 7.44%
COC(=O)c1c(NC(=O)CC2SCC(C(=O)OC)NC2=O)sc2c1CCCC2 (stereo unspecified) -6.67%
Cc1onc(-c2ccccc2)c1C(=O)Nc1nc(-c2ccc(F)c(F)c2)cs1 13.4%
CN(C)S(=O)(=O)N1CCN(CC(O)COc2ccc(C(=O)c3ccccc3)cc2)CC1 (stereo unspecified) 10.5%
CCOC(=O)N1CCN(Cc2nc3c(c(=O)n(C)c(=O)n3C)n2Cc2cccc3ccccc23)CC1 7.1%
Nc1c(S(=O)(=O)c2cccs2)c2nc3ccccc3nc2n1/N=C/c1cccc(O)c1 13.6%
O=C(NCc1ccco1)C1CCCN(S(=O)(=O)c2ccc(-n3cnnn3)cc2)C1 (stereo unspecified) 12%
CC(=O)OCP(C)(=O)COC(C)=O 5.43%
CCN(CC)CCOC(=O)c1ccc(N=CC2=C(O)CC(C)(C)CC2=O)cc1 4.23%
Cc1c(N2C(=O)C(C)SC23C(=O)Nc2ccccc23)c(=O)n(-c2ccccc2)n1C (stereo unspecified) 4.85%
COc1ccc(C)cc1NC(=O)C1CCCN1S(=O)(=O)c1ccc2c(c1)CCC(=O)N2 (stereo unspecified) 12%
CCN(CC)c1ccc(NC(=O)c2ccco2)c(C)c1 15.3%
CCc1ccc2[nH]c(=O)c(CN(CCN(C)C)C(=O)Nc3ccccc3OC)cc2c1 -7.1%
CCOC(=O)C1CCN(C(=O)CN(C)S(=O)(=O)c2cc(C)ccc2OC)CC1 -35.9%
CCC12CC3CC(C1)CC(C(=O)Nc1nn[nH]n1)(C3)C2 11.3%
CCN1C(=O)c2cccc3c(S(=O)(=O)Nc4c(C)n(C)n(-c5ccccc5)c4=O)ccc1c23 -6.68%
COC(=O)C1=C(C)NC(=O)CC1c1cccc(OC)c1OC (stereo unspecified) -0.77%
Cn1c(SCC(=O)Nc2ccc3c(c2)oc2ccccc23)nnc1-c1ccccc1 -0.68%
CCCC(=O)C1=C(c2ccccc2)C(C#N)(C#N)C(C#N)=C1N 12%
Cc1ccc(N(CC(=O)Nc2ccc(S(=O)(=O)N3CCOCC3)cc2)S(C)(=O)=O)cc1C 5.91%
CCOC(=O)CSc1nc2c(c(=O)[nH]c(=O)n2C)n1CCc1ccccc1 12%
CC(=O)NC12CC3CC(C1)CC(C(=O)OCC(=O)Nc1ncc(Cl)c(C)c1Cl)(C3)C2 3.56%
O=C1c2ccccc2S(=O)(=O)N1CC(O)COc1ccc(Cl)cc1 (stereo unspecified) 5.66%
CCCCCC(=O)Nc1ccc(N2CCN(S(C)(=O)=O)CC2)cc1 8.48%
CCn1cc(C(=O)NCc2ccco2)c(=O)c2cc(S(=O)(=O)N3CCC(C)CC3)ccc21 2.74%
COC(=O)CSc1nc2c(c(=O)n(C)c(=O)n2C)n1CCCc1ccccc1 4.4%
CCN1C(=O)c2cccc3c(S(=O)(=O)NCCCN4CCOCC4)ccc1c23 8.51%
Cc1cc(NC(=O)COc2cccc(C)c2C)no1 11.1%
Cn1c(SCC(N)=O)nnc1C1CCN(C(=O)NCc2ccccc2)CC1 11.9%
CCOC(=O)c1ccc(-c2n[nH]c(=O)c3ccccc23)cc1 -0.81%
Cc1ccc2c(c1)N(CC(=O)NCc1cccs1)C(=O)CO2 7.47%
O=C(OCN1C(=O)c2ccccc2C1=O)c1cccs1 8.67%
O=C(NCCCc1ccccc1)C1CCN(c2nnc(-n3cccc3)s2)CC1 1.14%
Cn1c(=O)c2cc(S(=O)(=O)N3CCN(c4cccc(C(F)(F)F)c4)CC3)ccc2n(C)c1=O 3.54%
CCn1c(COc2cccc(C)c2)nnc1SCC(=O)Nc1cccc(C(=O)O)c1 7.81%
O=C(CCS(=O)(=O)Cc1ccccc1)N1CCN(Cc2ccccc2)CC1 -7.91%
Cc1cc(Nc2cccc(Cl)c2)n2ncnc2n1 -9.28%
COc1ccc(C(=O)NC2(C(F)(F)F)N=C3SCCN3C2=O)cc1 (stereo unspecified) 96.1%
CCOC(=O)N1CCC(n2c(=S)[nH]c3cc(OC)c(OC)cc3c2=O)CC1 -14.3%
COc1cc2c(cc1OC)CN(C(=O)Cc1ccc(OC)c(S(=O)(=O)N3CCOCC3)c1)CC2 1.37%
CCOc1cc(C#N)c(NC(=O)c2ccco2)cc1OCC 7.92%
Cn1nc(-c2ccc(C(=O)Nc3cccnc3)cc2)c2ccccc2c1=O 13.4%
Cc1ccnc(NC(=O)Nc2cccc(F)c2)c1 -13.1%
O=c1c2cc(N3CCOCC3)ccc2[nH]c(=S)n1CCCN1CCCCC1 7.14%
COCCn1nnnc1C(c1ccc(OC)cc1OC)N1CCN(c2ccccc2)CC1 (stereo unspecified) 7.1%
COCCN(CCOC)C(=O)c1c[nH]c2ccc(S(=O)(=O)N(C)c3ccc(F)cc3)cc2c1=O -2.71%
C/C=C/c1ccc(OCCCCN2C(=O)NC(C)(C)C2=O)c(OC)c1 0.22%
CCOC(=O)c1cc2c(=O)n3cccc(C)c3nc2n(Cc2ccco2)c1=NC(=O)c1cccnc1 12.3%
CCC(C)NC(=O)CN(c1ccc(OC)cc1)S(=O)(=O)c1ccc(NC(C)=O)cc1 (stereo unspecified) -3.53%
CC1CCCCN1CCNC(=O)Cn1nc(-c2ccccc2)ccc1=O (stereo unspecified) -5.86%
CCOC(=O)N1CCC(NC(=O)CCC(=O)N2CC(C)Oc3ccccc32)CC1 (stereo unspecified) 4.49%
COCCn1cc(C(=O)N2CCCC(C)C2)c2c3ccccc3n(C)c2c1=O (stereo unspecified) 8.11%
CCn1c(SCC(=O)Nc2ccc(C(C)=O)cc2)nc2ccccc21 9.9%
CC(C)C(NC(=O)C1CCCCC1)C(=O)Nc1ccc2c(c1)OCCO2 (stereo unspecified) 5.06%
Cc1cc(C)nc(N2CCN(c3ncnc4c3cnn4Cc3ccc(Cl)cc3Cl)CC2)n1 0.3%
Cc1c(C(=O)N2CCOCC2)oc2ccc(S(=O)(=O)N3CCCCCC3)cc12 1.73%
C=CCn1c(C)nc2c(c1=O)c1nc3ccccc3nc1n2-c1ccc(C)cc1 20.7%
Cc1ccc(C2CC(c3ccccc3C)n3nc(N)nc3N2)cc1 (stereo unspecified) 1.78%
O=C(c1ccccc1)c1coc2ccc(O)c(CN3CCOCC3)c12 4.43%
CCn1c(SCCC#N)nnc1-c1ccncc1 5.61%
COC(=O)C1C(=O)C2=C(CC1C)NC(C)=C(C(=O)OC(C)C)C2c1ccc(OC)c(O)c1 (stereo unspecified) 8.85%
CCOn1c(=O)c(-c2cc3ccccc3o2)[n+]([O-])c2ccccc21 7.2%
N#C/C(=C\c1ccc[nH]1)S(=O)(=O)c1ccccc1 1.07%
Cc1cccc(-c2noc(C3CCCCC3)n2)c1 15.8%
CCOc1ccc(C(=O)NCCCN(CC)CC)cc1 16.6%
CCC1CCCCN1C(=O)Cn1c(=O)oc2ccccc21 (stereo unspecified) -4.33%
Cc1ccc(NC(=O)N(Cc2cc3cc(C)cc(C)c3[nH]c2=O)CC2COCCO2)cc1 (stereo unspecified) 1.86%
CC(C)CN1C(=O)NC(NC(=O)c2cccs2)(C(F)(F)F)C1=O (stereo unspecified) -4.34%
CCOc1ccccc1N(C(=O)Cn1nnnc1-c1ccc(C)o1)C(CC)C(=O)NC(C)(C)C (stereo unspecified) 7.35%
O=C(NCc1ccccc1)N(Cc1nc2ccccc2c(=O)[nH]1)C1CCCC1 12.2%
Fc1ccccc1N1CCN(c2nc3ccccc3n3nnnc23)CC1 0.81%
CN(C(=O)COC(=O)c1nc(-c2ccccc2)n(-c2ccccc2)n1)C1CCS(=O)(=O)C1 (stereo unspecified) 23.8%
C=CCc1cccc(CNc2nc3ccccc3n2CC)c1O 8.31%
O=C(O)CCc1ccc(-c2ccccc2)n1NC(=O)c1ccco1 13.5%
CC1CN(C(=O)c2cc3c(=O)n4ccccc4nc3s2)CC(C)O1 (stereo unspecified) 14.8%
CC(C)CC(=O)NC1(C(F)(F)F)C(=O)Nc2c1c(=O)n(C)c(=O)n2C (stereo unspecified) 1.85%
COc1ccc(C)cc1NC(=O)CN1CCN(c2ccccc2F)CC1 9.06%
Cc1nn2c3c(cnc2c1-c1ccccc1)C(=O)CC(c1ccco1)C3 (stereo unspecified) 3.63%
COc1nc(C)nc2c1sc(=S)n2C -1.82%
Cn1c(=O)c2c(nc(N3CCOCC3)n2Cc2c(F)cccc2Cl)n(C)c1=O 4.34%
COC(=O)COC(=O)c1ccc(-n2nnnc2SC)cc1 10.7%
O=C(CCn1c(=O)oc2ccccc21)N1CCN(C(c2ccccc2)c2ccccc2)CC1 5.67%
O=C(Oc1ccc(OC(=O)c2ccncc2)cc1)c1ccncc1 8.57%
